Compound activity deposited in PubChem by several laboratories.
PKA-R2B activ: activators of human PKA-R2B complex | PKA-R2B holoenzyme dissociation, Cy5-IP20 fluorescence polarization; R2B truncated from residue 108, S112A mutant; 0% DMSO only, 100% 113 µM cGMP | AID 504700 | activation, % at 11.4 µM | 340,000 compounds, 0.079% hits;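 active = activation above a cutoff set at the mean over all compounds plus 3 SD, cut at about 18% in these data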;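 also: higher means more holoenzyme dissociation and a rise in polarization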
PKA-R1A act: activators of PKA-R1A complex. PKA-R1A dissociation, Cy5-IP20 fluorescence polarization; scaled: DMSO 0%, 113 µM cGMP 100%. activation, % at 11.4 µM. 340,000 compounds, 0.083% hits. AID 504707. P00514+P68181;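 active = percent activation above the mean of all tested compounds plus 3 SD, cut at about 19% in these data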;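 also: higher means more PKAc released from R1A so a rise in polarization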
VLA-4 inh: inhibition in a human VLA-4 binding assay. VLA-4 expressing cells, ligand binding flow cytometry. inhibition, % (about 7 µM as worked out from the volumes in the protocol). P13612. 330,000 compounds, 0.2% hits; in the data active = inhibition above about 50%
Target sequence (P13612 whole entry, looked up): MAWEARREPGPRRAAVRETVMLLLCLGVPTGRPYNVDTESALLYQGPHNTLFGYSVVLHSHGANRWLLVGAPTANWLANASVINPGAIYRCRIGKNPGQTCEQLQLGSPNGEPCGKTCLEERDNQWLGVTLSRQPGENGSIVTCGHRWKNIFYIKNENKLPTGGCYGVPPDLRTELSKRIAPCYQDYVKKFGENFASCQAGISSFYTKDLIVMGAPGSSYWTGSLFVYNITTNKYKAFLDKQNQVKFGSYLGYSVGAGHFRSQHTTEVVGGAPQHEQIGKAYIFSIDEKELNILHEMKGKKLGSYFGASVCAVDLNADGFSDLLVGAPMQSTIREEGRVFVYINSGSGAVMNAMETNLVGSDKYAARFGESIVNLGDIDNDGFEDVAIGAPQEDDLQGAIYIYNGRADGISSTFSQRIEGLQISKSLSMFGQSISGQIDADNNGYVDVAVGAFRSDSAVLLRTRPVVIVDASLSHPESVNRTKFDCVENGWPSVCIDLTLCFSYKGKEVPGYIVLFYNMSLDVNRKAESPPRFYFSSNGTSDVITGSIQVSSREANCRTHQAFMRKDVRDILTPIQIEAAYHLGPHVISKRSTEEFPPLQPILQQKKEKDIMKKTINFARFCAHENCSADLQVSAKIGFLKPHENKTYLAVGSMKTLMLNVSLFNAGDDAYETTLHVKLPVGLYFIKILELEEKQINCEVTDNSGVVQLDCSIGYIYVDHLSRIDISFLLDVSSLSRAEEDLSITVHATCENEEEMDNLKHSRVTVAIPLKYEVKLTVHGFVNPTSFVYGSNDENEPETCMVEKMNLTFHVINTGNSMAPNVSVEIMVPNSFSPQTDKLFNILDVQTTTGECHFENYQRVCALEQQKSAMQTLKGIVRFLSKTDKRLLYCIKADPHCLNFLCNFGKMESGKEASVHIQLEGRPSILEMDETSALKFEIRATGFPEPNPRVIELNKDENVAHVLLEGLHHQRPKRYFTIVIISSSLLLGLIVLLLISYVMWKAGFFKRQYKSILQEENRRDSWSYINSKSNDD
ATG4B inhibitor: inhibitors of human ATG4B cysteine protease; Q9Y4P1; inhibition, % at 8.33 µM; 340,000 compounds, 0.51% hits; ATG4B cleavage of LC3-PLA2, NBD-HPC fluorescence, 1 h; in the data active = inhibition above about 40%
NRP1-CendR mod: modulators of CendR peptide binding to human neuropilin-1; 360,000 compounds, 0.85% hits; AID 602438; inhibition, % at 25 µM; FAM-RPARPAR peptide binding to NRP-1, fluorescence polarization;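 active = inhibition or corrected inhibition above about 18%, plus a signal ratio from 0.5 to 1.5, limit read from the data, passing the limit was not always enough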
R1A FP artifact: FP assay interference, PKA-R1A counter-screen. shares compounds with PKA-R1A act. Cy5-IP20 peptide alone, fluorescence polarization artifact counterscreen. activation, % at 11.4 µM. 280 compounds, 7% hits. AID 504799;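 active = mean activation over triplicate runs exceeds the adjusted cutoff derived for the parent primary screen, cut at about 19% in these data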;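 also: no PKA protein present so any polarization rise reflects compound interference; higher means stronger polarization artifact and likely false positive in parent screen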
PKA-R1A act conf: confirmation of PKA-R1A complex activators. activation, % at 11.4 µM. 280 compounds, 9% hits. Cy5-IP20 fluorescence polarization, PKA-R1A holoenzyme dissociation. AID 504800. shares compounds with PKA-R1A act;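 active = mean activation over replicate wells exceeds the adjusted hit threshold taken from the earlier primary screen, cut at about 20% in these data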
Numbers stand for hits; . = inactive; / = not tested or not shown. Sampled rows, rich in hits. Any-hit rate of the full collection: about 1.6%.

SMILES	PKA-R2B activ	PKA-R1A act	VLA-4 inh	ATG4B inhibitor	NRP1-CendR mod	R1A FP artifact	PKA-R1A act conf
O=C(COc1ccccc1Cl)NCCc1ccc2c(c1)OCCO2	.	21	.	.	.	.	.
CC(C)(C)c1ccccc1NC(=O)Nc1nc(C(N)Cc2ccc(F)cc2)cs1 (stereo not drawn)	/	/	/	/	.	/	/
COc1ccc(NC(=O)N2CCN(C(=O)c3ccco3)CC2)c(OC)c1	.	.	.	.	.	/	/
CN(CCOc1ccc(Cl)cc1)C(=O)c1ccccc1SCC(=O)N1CCCC1	.	21	.	.	.	.	.
CCCC(=O)Nc1cc(C(=O)N(C)CC(OC)OC)ccc1S(=O)(=O)c1ccc(C)cc1	.	.	.	.	.	/	/
COc1ccc(-n2c(=O)[nH]cc(C(=O)Nc3ccc4c(c3)OCCO4)c2=O)cc1	.	.	.	.	.	/	/
CC(NC(=O)/C=C/c1ccccc1[N+](=O)[O-])C1CC2CCC1C2 (stereo not drawn)	.	.	.	.	.	/	/
Cc1ccc(N2C(=O)c3cccc4c([N+](=O)[O-])ccc(c34)C2=O)c2cccnc12	.	.	.	.	.	/	/
CC(N)C(=O)NC(CO)C(O)C(N)C=O (stereo not drawn)	.	.	/	.	.	/	/
COc1cc2c(cc1OC)CN(C(=O)C(CCSC)NS(=O)(=O)c1ccc(C)cc1)CC2 (stereo not drawn)	.	20	.	.	.	.	.
COc1cccc(C(=O)Nc2nnc(SCC(=O)Nc3ccc(NC(C)=O)cc3)s2)c1	.	20	.	.	.	.	.
COc1ccc(-c2noc(CCC(=O)NCCc3ccccc3)n2)cc1OC	.	19	.	.	.	.	.
CCN(CC)CCOC(=O)C(Cc1ccco1)Cc1cccc2ccccc12 (stereo not drawn)	.	24	.	.	.	.	.
Cc1ccc(CNC(=O)c2nccnc2C(=O)O)cc1	.	.	.	.	.	/	/
CCCC(=O)Nc1ccc(NC(=O)C2CC2)cn1	.	.	.	.	.	/	/
Cc1ccc(CNC(=O)CN(c2ccc(Cl)cc2)S(C)(=O)=O)cc1	.	21	.	.	.	.	.
COc1ccc(C(=O)N2CCCC(Nc3ccc(C)c(C)c3)C2)c(OC)n1 (stereo not drawn)	.	23	.	.	.	.	.
COc1ccc(OC)c(C(=O)NC(CC(N)=O)c2ccc(NC(C)C)c([N+](=O)[O-])c2)c1 (stereo not drawn)	.	.	.	.	.	/	/
O=C1c2ccccc2C(=O)c2c1ncn2-c1ccccc1	.	.	.	.	.	/	/
CCc1ccc2c(c1)C(c1cccs1)=NNC(c1cccnc1)=N2	.	.	.	.	.	/	/
Cc1ccc(S(=O)(=O)NC(=O)NC(C)Cc2ccccc2)cc1 (stereo not drawn)	.	22	.	.	.	.	.
COc1ccc(NC(=S)NC(=O)c2cncc(Br)c2)cc1	.	.	.	.	.	/	/
O=C(O)c1ccc2cccnc2n1	.	20	.	.	.	.	.
CCN(CC)C(=O)Nc1c(C)n(C)n(-c2ccccc2)c1=O	.	.	.	.	.	/	/
NS(=O)(=O)c1cccc(C(=O)NC2CCSc3ccccc32)c1 (stereo not drawn)	.	.	.	.	.	/	/
SMILES	PKA-R2B activ	PKA-R1A act	VLA-4 inh	ATG4B inhibitor	NRP1-CendR mod	R1A FP artifact	PKA-R1A act conf
COc1cc(OC)cc(C(=O)OCCCOC(=O)c2cc(OC)cc(OC)c2)c1	.	.	.	.	.	/	/
CC(C)N(CC(=O)Nc1ccc(Cl)cc1C(F)(F)F)C(=O)CCl	.	19	.	.	.	.	.
Cc1cc(NCCO)nc(-n2nc(C)cc2C)n1	.	22	.	.	.	.	.
COc1ccc(NC(=O)Cn2nnc(-c3ccccc3NC(=O)c3ccco3)n2)cc1	.	20	.	.	.	.	.
O=C(O)CN1C(=O)/C(=C\c2cc(Br)ccc2OCc2ccc([N+](=O)[O-])cc2)SC1=S	.	25	.	.	.	.	.
O=C(CCC(=O)c1ccccc1)Nc1ccc(C(=O)O)cc1	.	19	.	.	.	.	.
O=C(O)COc1ccc(Cl)cc1C1CCCCC1	.	.	/	.	.	/	/
O=C(NCc1nc2ccccc2[nH]1)C1=C[C@H](c2ccc(C(F)(F)F)cc2)C[C@H](OCc2ccc(CO)cc2)O1	.	20	.	.	.	29	.
COc1ccc(CCNC(=O)Cn2cnc3sc(C)c(-c4ccc(F)cc4)c3c2=O)cc1OC	.	19	.	.	.	.	.
Cc1ccc(NC(=O)c2cncc(Br)c2)c([N+](=O)[O-])c1	.	23	.	.	.	.	.
COc1ccc([C@@H]2[C@@H]3C(=O)N(C(C)(C)C)C(=O)[C@@H]3[C@]3(CC(C)C)C(=O)N(c4cccc(F)c4)C(=O)N23)cc1	.	19	.	.	.	.	.
CC[n+]1c(P(=O)([O-])c2ccccc2)[nH]c2ccccc21	.	21	.	.	.	.	.
CNC(=O)c1ccc(Nc2nnc(-c3ccc(C)c(S(N)(=O)=O)c3)c3ccccc23)cc1	.	.	.	.	.	/	/
Cc1coc2c1c(C)cc1oc(=O)c(CC(=O)NCC(=O)NCC(=O)O)c(C)c12	.	.	.	.	.	/	/
CN(CC(=O)Nc1c(Cl)cccc1Cl)C(=O)c1ccccc1SCC(=O)N1CCCC1	.	.	.	.	.	/	/
O=C1C2C3C=CC(C3)C2C(=O)N1CCC(=O)N1CCc2ccccc21 (stereo not drawn)	.	23	.	.	.	.	.
C/C(CC(=O)Nc1ccccn1)=N\NC(=O)c1cnccn1	.	19	.	.	.	.	.
COc1ncnc2c1ncn2CCCNC1CCN(Cc2ccccc2)CC1	.	.	/	/	.	/	/
Cc1cccc(NS(=O)(=O)c2c(C(=O)N3CCCC3)c(C)n(C)c2C)c1	.	21	.	.	.	.	.
Cc1ccc(-c2ccc(CN3C(C)C(=O)N(Cc4cn(Cc5ccco5)nn4)CCS3(=O)=O)cc2)c(C)c1 (stereo not drawn)	/	/	/	/	.	/	/
CC1(C)SC2c3ccccc3C(=O)N2C1C(=O)O (stereo not drawn)	.	.	/	.	.	/	/
CC(CN1CCCC1)OC(=O)c1ccc(Cl)cc1Cl (stereo not drawn)	.	.	.	.	.	/	/
COc1ccc(/C=C/C(=O)NCC2COc3ccccc3O2)c(OC)c1 (stereo not drawn)	.	.	.	.	.	/	/
CC1C(=O)N(Cc2cn(CCC3OCCO3)nn2)CCS(=O)(=O)N1Cc1ccc(-c2ccc(F)cc2)cc1 (stereo not drawn)	.	20	/	/	.	.	.
O=C(Nc1ccc(N2CCN(c3ccc(O)cc3)CC2)cc1)Oc1ccccc1	.	20	.	.	.	.	.
